PubChem BioAssay (EPA / NIEHS)
Records with an inconclusive call do not appear. Activity calls are given as the source filed them. Rule for the calls, unless noted: active = hit-call score of the fitted dose curve at least 0.9, where 1 is the maximum; inconclusive = response in the unintended direction; inactive = score below 0.9.

Tests used:
[1] = biological target: Cellular tumor antigen p53 (Homo sapiens) (UniProt P04637); test: TOX21_p53_BLA_p2_ratio: Tox21 HCT-116 p53 Agonism Beta-lactamase Assay, Ratio, Phase 2 (AID 2283592)
In short: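 HCT116 cells carrying a p53-responsive beta-lactamase reporter were plated, incubated 5 h at 37C, then dosed with compounds in DMSO (217-fold dilution) for 16 h. CCF4-AM substrate was added for 2 h at room temperature; the 460/530 nm emission ratio gave gain-of-signal activity relative to DMSO.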

[2] = biological target: Cellular tumor antigen p53 (Homo sapiens) (UniProt P04637); test: TOX21_p53_BLA_p3_ratio: Tox21 HCT-116 p53 Agonism Beta-lactamase Assay, Ratio, Phase 3 (AID 2283596)
In short: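 HCT116 p53-bla cells (4000/well) given compound in DMSO (217-fold dilution) after 5 h, incubated 16 h at 37C. CCF4-AM substrate 2 h at room temperature; 460/530 nm emission ratio, gain fitted against DMSO.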

[3] = biological target: Cellular tumor antigen p53 (Homo sapiens) (UniProt P04637); test: TOX21_p53_BLA_p5_ratio: Tox21 HCT-116 p53 Agonism Beta-lactamase Assay, Ratio, Phase 5 (AID 2283599)
In short: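 HCT-116 cells carrying a p53-inducible beta-lactamase reporter were seeded at 4000 cells/well and dosed after 5 h with compound in DMSO (217-fold dilution). After 16 h at 37C, CCF4-AM substrate was added for 2 h, and the 460/530 nm emission ratio was scored as gain-of-signal versus DMSO.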

[4] = biological target: Cellular tumor antigen p53 (Homo sapiens) (UniProt P04637); test: TOX21_p53_BLA_p4_ratio: Tox21 HCT-116 p53 Agonism Beta-lactamase Assay, Ratio, Phase 4 (AID 2283601)
In short: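 HCT116 cells carrying an inducible beta-lactamase reporter were plated at 4000 cells/well, rested 5 h, then exposed to compounds in DMSO (217-fold dilution) for 16 h at 37C. CCF4-AM substrate was loaded 2 h at room temperature; 460/530 nm emission ratio scored gain-of-signal versus DMSO.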

[5] = TOX21_p53_BLA_p5_viability: Viability Assessment in the Tox21 HCT-116 p53 Agonism Beta-lactamase Assay, Phase 5 (AID 2283600)
In short: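 Cells were plated at 4000/well, rested 5 h at 37C, then given compounds in DMSO (217-fold dilution) for 16 h at 37C, 5% CO2. Following the CCF4-AM beta-lactamase read, CellTiter-Glo was added and luminescence was read after 30 min at room temperature.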

[6] = CCTE_Harrill_HTTr_Viability_MCF7: CCTE's 6-hour Cell Viability Assessment for the High-Throughput Transcriptomics (HTTr) Platform, in MCF-7 cells cultured in DMEM + 10% fetal bovine serum, Harrill Lab (AID 2284010; active = hit-call score of the fitted dose curve at least 0.9, where 1 is the maximum; inactive = score below 0.9)
In short: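 MCF-7 cells in DMEM + 10% FBS, 384-well, exposed 6 h to an eight-point dilution series. Membrane integrity scored by high-content imaging of propidium iodide exclusion; bidirectional fit versus DMSO.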

[7] = CCTE_Harrill_HTTr_Apoptosis_MCF7: CCTE's 6-hour Apoptosis Assessment for the High-Throughput Transcriptomics (HTTr) Platform, in MCF-7 cells cultured in DMEM + 10% fetal bovine serum, Harrill Lab (AID 2284011; active = hit-call score of the fitted dose curve at least 0.9, where 1 is the maximum; inactive = score below 0.9)
In short: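 MCF-7 cells in DMEM + 10% fetal bovine serum were exposed to chemicals for 6 hours over an eight-point dilution series. Caspase-3/7 activation was imaged by high content imaging with CellEvent Caspase 3/7 Green; bidirectional fitting used DMSO as baseline.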

[8] = TOX21_p53_BLA_p4_viability: Viability Assessment in the Tox21 HCT-116 p53 Agonism Beta-lactamase Assay, Phase 4 (AID 2283597);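 note: hits lower the luminescence signal meaning cytotoxicity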
In short: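 HCT116 p53-bla cells (4000/well) rested 5 h at 37C, then received compounds in DMSO (217-fold dilution) for 16 h at 37C, 5% CO2. CellTiter-Glo was added after the CCF4-AM read, and luminescence was read after 30 min at room temperature.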

[9] = tested on: Brachyury (BRA) Protein Expression, Deisenroth Lab, TBXT (gene 6862); test: CCTE_Deisenroth_DEVTOX-GLR_legacy_Bra: (Legacy) CCTE's DevTox GLR-Endo Assay Evaluation of Brachyury (BRA) Protein Expression, Deisenroth Lab (AID 2284329; active = hit-call score of the fitted dose curve at least 0.9, where 1 is the maximum; inactive = score below 0.9)
In short: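 RUES2-GLR human pluripotent cells differentiated 48 h with two 24-h-interval chemical exposures (1 nM - 200 uM, 10 points); fixed, nuclear-stained, imaged. Bra+ cell percentage (intensity 5x BMAD above pluripotent control median) fitted relative to 0.2% DMSO.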

[10] = CCTE_Deisenroth_DEVTOX-GLR_legacy_CellCount: (Legacy) Viability Assessment in CCTE's DevTox GLR-Endo Assay, Deisenroth Lab (AID 2284331; active = hit-call score of the fitted dose curve at least 0.9, where 1 is the maximum; inactive = score below 0.9); details: actives raise or lower the signal
In short: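 Seed RUES2-GLR 24 h; differentiate 48 h, dosing at 0 and 24 h; fix, stain nuclei; image 5 fields/well; count nuclei. Conc. 1 nM - 200 uM, single technical replicate, n=4 experiments; bidirectional fit vs 0.2% DMSO.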

[11] = tested on: SRY-box transcription factor 17 (SOX17) Protein Expression, Deisenroth Lab, SOX17 (gene 64321); test: CCTE_Deisenroth_DEVTOX-GLR_legacy_Sox17: (Legacy) CCTE's DevTox GLR-Endo Assay Evaluation of SRY-box transcription factor 17 (SOX17) Protein Expression, Deisenroth Lab (AID 2284341; active = hit-call score of the fitted dose curve at least 0.9, where 1 is the maximum; inactive = score below 0.9); details: actives raise or lower the signal
In short: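 Using the RUES2-GLR line, compounds are tested as 10-point series during 48-h defined-media differentiation. Sox17 reporter fluorescence per cell determines positivity; endpoint is percentage positive, analysed bidirectionally versus DMSO baseline.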

[12] = tested on: SRY-box transcription factor 2 (SOX2) Protein Expression, Deisenroth Lab, SOX2 (gene 6657); test: CCTE_Deisenroth_DEVTOX-GLR_legacy_Sox2: (Legacy) CCTE's DevTox GLR-Endo Assay Evaluation of SRY-box transcription factor 2 (SOX2) Protein Expression, Deisenroth Lab (AID 2284346; active = hit-call score of the fitted dose curve at least 0.9, where 1 is the maximum; inactive = score below 0.9)
In short: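 RUES2-GLR human pluripotent cells seeded 24 h, then differentiated 48 h in defined media with two chemical doses 24 h apart (10-point, 1 nM–200 uM). Fixed, nuclear-stained, imaged; % Sox2+ cells (>5x BMAD over endoderm control median), DMSO-subtracted, fitted upward.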

[13] = tested on: SRY-box transcription factor 2 (SOX2) Protein Expression, Deisenroth Lab, SOX2 (gene 6657); test: CCTE_Deisenroth_DEVTOX-GLR_Endo_SOX2: CCTE's DevTox GLR-Endo Assay Evaluation of SRY-box transcription factor 2 (SOX2) Protein Expression, Deisenroth Lab (AID 2284412)
In short: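 RUES2-GLR human pluripotent cells were seeded 24 h, then differentiated 48 h with two chemical exposures 24 h apart. Cells were fixed, nuclei stained and imaged by high-content microscopy. Endpoint is %SOX2+ cells over cell count, minus 0.2% DMSO control; 10-point series 1 nM–200 uM.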

[14] = tested on: SRY-box transcription factor 17 (SOX17) Protein Expression, Deisenroth Lab, SOX17 (gene 64321); test: CCTE_Deisenroth_DEVTOX-GLR_Endo_SOX17: CCTE's DevTox GLR-Endo Assay Evaluation of SRY-box transcription factor 17 (SOX17) Protein Expression, Deisenroth Lab (AID 2284413; active = hit-call score of the fitted dose curve at least 0.9, where 1 is the maximum; inactive = score below 0.9)
In short: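 Endpoint: % change in SOX17+ fraction (SOX17+ cells / cell count) vs 0.2% DMSO solvent control. RUES2-GLR reporter cells, 48 h endoderm differentiation, two doses at 24 h intervals, high-content fluorescence imaging, 5 fields/well.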

[15] = tested on: Brachyury (BRA) Protein Expression, TBXT (gene 6862); test: CCTE_Deisenroth_DEVTOX-GLR_Endo_BRA: CCTE's DevTox GLR-Endo Assay Evaluation of Brachyury (BRA) Protein Expression, Deisenroth Lab (AID 2284417; active = hit-call score of the fitted dose curve at least 0.9, where 1 is the maximum; inactive = score below 0.9)
In short: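 Percent BRA+ (mesoderm) RUES2-GLR cells after 48 h differentiation with two exposures, 1 nM - 200 uM; 0.2% DMSO control subtracted.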

[16] = CCTE_Deisenroth_DEVTOX-GLR_Endo_CellCount: Viability Assessment in CCTE's DevTox GLR-Endo Assay, Deisenroth Lab (AID 2284420; active = hit-call score of the fitted dose curve at least 0.9, where 1 is the maximum; inactive = score below 0.9)
In short: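 RUES2-GLR human pluripotent cells seeded 24 h, then differentiated 48 h with two chemical exposures at 24 h intervals (10-point, 1 nM - 200 uM). Fixed, nuclear-stained, imaged; nuclei counts give % change in cell count versus 0.2% DMSO.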

[17] = tested on: SRY-box transcription factor 17 (SOX17) Protein Expression, Deisenroth Lab, SOX17 (gene 64321); test: CCTE_Deisenroth_DEVTOX-GLR_Pluri_SOX17: CCTE's DevTox GLR-Pluri Assay Evaluation of SRY-box transcription factor 17 (SOX17) Protein Expression, Deisenroth Lab (AID 2284427)
In short: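 RUES2-GLR human pluripotent cells were seeded 24 h, then differentiated 48 h in defined media with two chemical exposures 24 h apart (10-point series, 1 nM - 200 uM). Fixed, nuclear-stained cells were imaged; %SOX17+ cells minus 0.2% DMSO control reported.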

[18] = tested on: SRY-box transcription factor 2 (SOX2) Protein Expression, Deisenroth Lab, SOX2 (gene 6657); test: CCTE_Deisenroth_DEVTOX-GLR_Pluri_SOX2: CCTE's DevTox GLR-Pluri Assay Evaluation of SRY-box transcription factor 2 (SOX2) Protein Expression, Deisenroth Lab (AID 2284428; active = hit-call score of the fitted dose curve at least 0.9, where 1 is the maximum; inactive = score below 0.9)
In short: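 Human pluripotent RUES2-GLR cells were seeded 24 h, then differentiated 48 h in defined media with two chemical doses at 24-h intervals (10-point, 1 nM–200 uM). Nuclear-stained cells were imaged; SOX2+ cells/cell count gave percent change versus 0.2% DMSO control.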

[19] = CCTE_Deisenroth_DEVTOX-GLR_Pluri_CellCount: Viability Assessment in CCTE's DevTox GLR-Pluri Assay Evaluation of Total Cell Counts, Deisenroth Lab (AID 2284430; active = hit-call score of the fitted dose curve at least 0.9, where 1 is the maximum; inactive = score below 0.9)
In short: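 RUES2-GLR human pluripotent cells, seeded 24 h, then differentiated 48 h with two chemical exposures 24 h apart; 10-point series 1 nM - 200 uM. Fixed, nuclear-stained, imaged (5 fields/well); nuclei count as % change vs 0.2% DMSO.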

[20] = biological target: Thyroid hormone receptor alpha (Rattus norvegicus) + Thyroid hormone receptor beta (Rattus norvegicus) (UniProt P18113+P63059); test: TOX21_TR_LUC_GH3_Antagonist_Followup: Tox21 GH3 Thyroid Hormone Receptor Antagonism Luciferase Follow-Up Assay (AID 2283942)
In short: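 Rat pituitary GH3 cells with a TRα/TRβ-driven luciferase reporter, 5 h attachment, then 15 concentrations (92 uM to 5nM final) plus 1.0 nM T3 agonist, 24 h at 37C/5% CO2. ONE-Glo luminescence; signal change fitted against DMSO baseline.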

THRA (gene 7067) = THRA (gene 7067) (UniProt P10827); test: TOX21_TRA_COA_Antagonist_Followup_ratio: Tox21 Thyroid Hormone Receptor alpha Antagonism through Coactivator Recruitment Follow-Up Assay, Ratio (AID 2283953)
In short: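 520:495 nm emission ratio (excitation 340 nm) reports fluorescein-SRC-2 peptide recruitment to GST-TRα LBD by TR-FRET with Tb anti-GST antibody. Values were normalized to DMSO (0%) and T3 control wells (100%); loss of signal indicated antagonism.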

THRB (gene 7068) = THRB (gene 7068) (UniProt P10828); test: TOX21_TRB_COA_Antagonist_Followup_ratio: Tox21 Thyroid Hormone Receptor beta Antagonism through Coactivator Recruitment Follow-Up Assay, Ratio (AID 2283967)
In short: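 Cell-free TR-FRET coactivator recruitment with GST-tagged TRβ LBD (5.0 nM) and fluorescein-labeled SRC-2 peptide (200 nM) detected by terbium anti-GST antibody (2 nM). The 520:495 nm emission ratio was normalized to DMSO (0%) and T3 (100%).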

[21] = biological target: Retinoic acid receptor RXR-alpha (Homo sapiens) (UniProt P19793); test: TOX21_TR_RXR_BLA_Antagonist_Followup_ratio: Tox21 Thyroid Hormone Receptor beta Retinoid X Receptor alpha (RXRa) Antagonism Beta-lactamase (BLA) Follow-Up Assay, Ratio (AID 2283972)
In short: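 RXRa-UAS-bla HEK293T cells in phenol red-free DMEM with 2% charcoal-stripped FBS; compounds at 11 concentrations in triplicate, 16 h at 37C. LiveBLAzer FRET-B/CCF4-AM substrate 2 h at room temperature; read as 460:530 nm ratio versus DMSO.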

Measured: AC50

Sequence of Cellular tumor antigen p53 (Homo sapiens) (P04637 whole entry, looked up): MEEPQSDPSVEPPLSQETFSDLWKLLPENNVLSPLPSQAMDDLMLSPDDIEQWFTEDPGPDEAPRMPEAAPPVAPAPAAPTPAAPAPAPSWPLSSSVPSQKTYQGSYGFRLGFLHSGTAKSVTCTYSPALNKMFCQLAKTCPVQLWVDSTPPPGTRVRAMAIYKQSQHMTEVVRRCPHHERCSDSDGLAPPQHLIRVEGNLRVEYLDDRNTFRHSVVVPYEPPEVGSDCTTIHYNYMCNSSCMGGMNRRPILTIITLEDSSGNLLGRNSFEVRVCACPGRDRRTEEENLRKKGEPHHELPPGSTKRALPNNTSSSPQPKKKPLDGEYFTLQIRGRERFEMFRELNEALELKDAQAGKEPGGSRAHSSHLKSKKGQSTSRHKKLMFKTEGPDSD
Sequence of THRA (gene 7067) (P10827 whole entry, looked up, the tested form may be a part): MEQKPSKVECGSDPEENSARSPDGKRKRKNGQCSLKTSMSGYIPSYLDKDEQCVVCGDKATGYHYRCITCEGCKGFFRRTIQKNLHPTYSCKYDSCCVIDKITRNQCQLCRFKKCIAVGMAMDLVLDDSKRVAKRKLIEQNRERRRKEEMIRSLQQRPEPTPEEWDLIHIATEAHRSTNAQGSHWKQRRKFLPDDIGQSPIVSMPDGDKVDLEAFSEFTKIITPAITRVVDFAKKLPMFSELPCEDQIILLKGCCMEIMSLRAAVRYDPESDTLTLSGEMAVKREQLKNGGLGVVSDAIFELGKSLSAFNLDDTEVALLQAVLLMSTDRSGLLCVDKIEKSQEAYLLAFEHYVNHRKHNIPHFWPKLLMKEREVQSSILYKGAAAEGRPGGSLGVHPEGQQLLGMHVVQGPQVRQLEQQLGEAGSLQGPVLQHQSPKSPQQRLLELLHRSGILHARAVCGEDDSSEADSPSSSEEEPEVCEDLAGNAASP
Sequence of THRB (gene 7068) (P10828 whole entry, looked up, the tested form may be a part): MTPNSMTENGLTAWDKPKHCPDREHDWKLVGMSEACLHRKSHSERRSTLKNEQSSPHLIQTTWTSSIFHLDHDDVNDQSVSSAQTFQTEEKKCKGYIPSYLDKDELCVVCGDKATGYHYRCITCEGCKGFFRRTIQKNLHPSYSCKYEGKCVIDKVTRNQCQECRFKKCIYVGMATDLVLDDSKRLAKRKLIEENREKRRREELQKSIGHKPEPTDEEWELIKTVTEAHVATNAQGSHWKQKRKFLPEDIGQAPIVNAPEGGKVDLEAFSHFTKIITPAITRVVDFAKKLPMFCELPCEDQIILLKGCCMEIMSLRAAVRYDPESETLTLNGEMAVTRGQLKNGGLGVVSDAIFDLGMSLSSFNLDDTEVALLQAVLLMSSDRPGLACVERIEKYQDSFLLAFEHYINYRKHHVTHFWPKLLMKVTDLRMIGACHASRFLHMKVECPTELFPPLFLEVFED
Sequence of Retinoic acid receptor RXR-alpha (Homo sapiens) (P19793 whole entry, looked up): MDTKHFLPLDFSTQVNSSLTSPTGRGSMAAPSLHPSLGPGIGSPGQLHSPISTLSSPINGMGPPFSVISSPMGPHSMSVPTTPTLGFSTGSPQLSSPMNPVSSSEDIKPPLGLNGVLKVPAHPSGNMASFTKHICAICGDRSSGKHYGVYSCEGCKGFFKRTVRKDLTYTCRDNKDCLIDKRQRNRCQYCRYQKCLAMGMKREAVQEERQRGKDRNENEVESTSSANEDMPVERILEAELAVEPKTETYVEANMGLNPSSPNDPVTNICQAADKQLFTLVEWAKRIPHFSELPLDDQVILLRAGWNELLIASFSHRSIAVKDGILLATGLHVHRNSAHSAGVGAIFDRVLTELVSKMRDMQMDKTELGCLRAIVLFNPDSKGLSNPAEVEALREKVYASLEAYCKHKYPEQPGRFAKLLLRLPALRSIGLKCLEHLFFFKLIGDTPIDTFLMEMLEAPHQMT

Cc1ccccc1OCC(O)CNCCOc1ccc(C(N)=O)cc1 (stereo not given)
inactive: [1] | [2] | [3] | [4]

CCCCCCCC/C=C\CCCCCCCC(=O)OC
inactive: [1] | [2] | [3] | [5] | [4] | [6] | [7]

COC(=O)Nc1nc2ccc(C(=O)c3ccccc3)cc2[nH]1
active: [1] 192 nM
inactive: [2] | [4]

O=C(O)CC(=O)O
inactive: [1] | [2] | [4]

NCCCC(=O)O
inactive: [1] | [8]

NC(=O)N1c2ccccc2CC(=O)c2ccccc21
inactive: [1] | [2] | [3] | [4] | [6] | [7]

COC(=O)Nc1nc2ccc(C(=O)c3cccs3)cc2[nH]1
active: [1] 94.3 nM | [2] 45.8 nM
inactive: [5]

CC1(C)S[C@@H]2[C@H](NC(=O)Cc3ccccc3)C(=O)N2[C@H]1C(=O)O
not listed: [3] | [6] | [7] | [8] | [20] | THRA (gene 7067) | THRB (gene 7068) | [21]
inactive: all other assays above

Brc1ccc(-c2ccccc2)cc1
inactive: [1] | [2] | [4]

CC(COc1ccccc1)NC(C)C(O)c1ccc(O)cc1 (stereo not given)
inactive: [1] | [2] | [4]

C#CC(O)CCCCC (stereo not given)
inactive: [1] | [2] | [5] | [4]

CCCn1cc[n+](C)c1C
inactive: [1] | [8] | [3]

C[C@@H](N)C(=O)O
inactive: [1] | [2] | [4]

CC(CN(C)C)CN1c2ccccc2CCc2ccccc21 (stereo not given)
inactive: [1] | [2] | [5] | [4]

C=CCc1ccccc1OCC(O)CNC(C)C (stereo not given)
inactive: [1] | [2] | [4]

Cc1ccc(Cl)c(N)c1Cl
inactive: [1] | [2] | [4]

O=C1OC(OC(=O)c2cccnc2Nc2cccc(C(F)(F)F)c2)c2ccccc21 (stereo not given)
inactive: [1] | [2] | [5] | [4] | [20] | THRA (gene 7067) | THRB (gene 7068) | [21]

Cc1cccc(C)c1OCC(C)N (stereo not given)
inactive: [1] | [2] | [4]
